Only some compounds are listed: those with a hit (about 7.6% of all), similar ones and a draw of the others.
KCNH2 WT inh: qHTS for Inhibitors of KCHN2 3.1: Wildtype qHTS; U2OS, BacMam KCNH2, thallium flux FluxOr; active compounds read low; activity change, % at 1.84 µM; 0.37% of 340,000 active;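 active = maximum activity change below -70%; inconclusive = maximum activity change between -70% and -50%; inactive = maximum activity change above -50%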
Target sequence (Q12809 whole entry, looked up): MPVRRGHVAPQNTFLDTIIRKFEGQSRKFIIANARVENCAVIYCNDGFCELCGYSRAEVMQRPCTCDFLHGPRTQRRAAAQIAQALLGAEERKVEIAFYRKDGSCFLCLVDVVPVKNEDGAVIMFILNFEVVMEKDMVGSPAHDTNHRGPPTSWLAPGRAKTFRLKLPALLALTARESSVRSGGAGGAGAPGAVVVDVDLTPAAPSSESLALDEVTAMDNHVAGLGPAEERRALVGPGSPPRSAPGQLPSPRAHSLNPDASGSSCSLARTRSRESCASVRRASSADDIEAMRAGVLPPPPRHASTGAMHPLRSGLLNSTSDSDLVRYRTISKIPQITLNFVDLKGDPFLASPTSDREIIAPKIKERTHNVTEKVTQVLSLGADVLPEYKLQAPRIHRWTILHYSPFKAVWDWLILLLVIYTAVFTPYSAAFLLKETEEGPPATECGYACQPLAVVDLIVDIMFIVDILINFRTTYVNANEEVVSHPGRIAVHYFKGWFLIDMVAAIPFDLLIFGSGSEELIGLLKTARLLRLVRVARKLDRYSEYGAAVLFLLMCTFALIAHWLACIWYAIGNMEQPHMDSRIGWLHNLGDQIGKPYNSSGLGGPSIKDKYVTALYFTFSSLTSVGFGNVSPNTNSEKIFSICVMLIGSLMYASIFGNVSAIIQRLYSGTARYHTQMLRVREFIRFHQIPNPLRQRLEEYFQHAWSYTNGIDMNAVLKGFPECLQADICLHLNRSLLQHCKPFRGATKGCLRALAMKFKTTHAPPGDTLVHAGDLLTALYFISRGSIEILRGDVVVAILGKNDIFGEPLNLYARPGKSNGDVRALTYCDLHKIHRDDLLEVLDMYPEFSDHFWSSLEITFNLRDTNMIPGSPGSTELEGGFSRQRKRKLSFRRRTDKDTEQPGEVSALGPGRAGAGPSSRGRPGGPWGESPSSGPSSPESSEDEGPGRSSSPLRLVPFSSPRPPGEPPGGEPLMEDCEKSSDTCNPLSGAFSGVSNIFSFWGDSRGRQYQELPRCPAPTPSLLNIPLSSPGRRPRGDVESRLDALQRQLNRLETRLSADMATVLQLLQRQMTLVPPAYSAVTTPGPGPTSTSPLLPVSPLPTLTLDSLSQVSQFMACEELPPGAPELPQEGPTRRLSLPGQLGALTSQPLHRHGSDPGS
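U2OS cells were transduced with wild-type KCNH2 virus (2.03 x 10^8 / mL) for 4 h at room temperature, then cultured overnight at 37 C. Thallium flux was read with FluxOr dye. Rate constants were normalized to DMSO controls.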
SW480 rereplic: A quantitative high throughput screen for small molecules that induce DNA re-replication in SW480 colon adenocarcinoma cells | SW480 DNA re-replication, Hoechst DNA content imaging, 48 h | 1.8% of 340,000 active | Potency, µM (highest dose often 46.1 µM), hits mostly activators; also: nearly all actives have a fitted effect of over 55% in size
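SW480 cells exposed to compounds for 48 hr at 37 C, 5% CO2, then Hoechst-stained 40 min. Nuclear DNA content imaged by fluorescence scanning (405 nm excitation, 500-530 nm emission); re-replication scored as increased high-intensity nuclei.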
KCNH2 3.1 inh: qHTS for Inhibitors of KCHN2 3.1: Mutant qHTS; Potassium voltage-gated channel subfamily H member 2, brain isoform KCNH2 3.1 (human); U2OS KCNH2 3.1, thallium flux FluxOr; active compounds read low; activity change, % (tested at about 1.8 µM); 0.95% of 340,000 active;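 active = maximum activity change below -70%; inconclusive = maximum activity change from -70% to -50%; inactive = maximum activity change above -50%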;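 also: thallium influx rate constant from kinetic fluorescence after stimulation buffer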
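U2OS cells transduced with KCNH2 3.1 mutant virus (1.77 x 10^8 /mL, 4 h), plated overnight at 37 C, loaded 45 min with FluxOr dye plus Red40 quencher. Thallium flux rate constant from kinetic reads after stimulation buffer, normalised to controls.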
KB-3-1 tox: qHTS assay for MDR1-selective chemotherapeutics: Primary screen using the parental adenocarcinoma cell KB-3-1. KB-3-1 viability, CellTiter-Glo ATP luminescence, 72 h. 1.4% of 400,000 active. Potency, µM (titrated, usually from 46.1 µM), usual class: cytotoxic; also: nearly all actives have a fitted effect of over 60% in size
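Screening of KB-3-1 cells (DMEM, 10% FBS, phenol-red free) ran from lowest to highest compound concentration; after 72 h at 37 °C viability was read luminescently and curves fitted.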
MCF10A rereplic: A quantitative high throughput screen for small molecules that induce DNA re-replication in MCF 10a normal breast cells. MCF 10A DNA re-replication, Hoechst nuclear intensity, 48 h. Potency, µM (top dose mostly 46.1 µM), actives largely listed as activators. 2.9% of 350,000 active; also: nearly all actives have a fitted effect of over 50% in size
KB-V1 cytotox: qHTS assay for MDR1-selective chemotherapeutics: Primary screen using the drug-selected MDR subline cells KB-V1; KB-V1 MDR cells viability, CellTiter-Glo, 72 h; Potency, µM (highest dose often 46.1 µM), most hits filed as cytotoxic; 3.4% of 400,000 active; AID 1347076, 2019; also: nearly all actives have a fitted effect of over 60% in size
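Cytotoxicity toward P-gp-expressing KB-V1 cells was determined as loss of CellTiter-Glo luminescence after 72 h at 37 degrees C. Compounds were tested in quantitative HTS format across a concentration range, with curves fitted to normalized data.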
Hits are given with their value; – = inactive; ? = inconclusive; · = no result shown; [ ] = remark or other dose. Unless noted, calls follow the shape of the dose curve; as a rule, active = well fitted curve in the direction sought with a large enough effect; inconclusive = small, poorly fitted or top-dose-only effect, or another doubt; inactive = no such curve, though single readings can be large; an effect the other way counts as inactive or inconclusive.

SMILES	KCNH2 WT inh	SW480 rereplic	KCNH2 3.1 inh	KB-3-1 tox	MCF10A rereplic	KB-V1 cytotox
CCOc1ccc(Nc2nc(Cc3nnc(SCC(=O)c4ccc(C)c(C)c4)o3)cs2)cc1	–	?	–	–	–	13µM
Cc1nn2cc(-c3cccc(Cl)c3)cnc2c1Cl	–	6.51µM	–	13µM	9.2µM	5.8µM
CC(C)Cn1c(N)c(C(=O)COC(=O)c2ccccc2F)c(=O)n(C)c1=O	–	–	–	–	–	–
O=C(N/C(=C/c1cccnc1)C(=O)N1CCCCCC1)c1ccccc1	–	–	–	–	?	–
CC(NCc1ccc(-c2ccccc2)cc1)C(O)c1ccccc1 (stereo not drawn)	–	4.11µM	–	–	25.9µM	–
Cc1ccc(OCC(=O)NNC(=O)c2ccoc2C)c(Br)c1	–	–	–	–	–	–
CS(=O)(=O)N1CCC(C(=O)Nc2ccc(Oc3ccccc3)cc2)CC1	–	16µM	–	–	9.2µM	?
CCN(CC)c1cc(C)c2cc(NC(=O)c3ccc(OC)c(OC)c3)ccc2n1	·	·	·	16µM	·	–
CCOCCCNC(=O)C1CCN(S(=O)(=O)c2c(C)noc2/C=C\c2ccc(OC)cc2)CC1	–	–	–	–	–	18µM
Cc1oc2c(cc(NS(=O)(=O)c3ccc(Cl)cc3)c3ccccc32)c1C(=O)OCc1ccccc1	·	·	·	–	·	–
COc1ccc(N(C(=O)C(C)C)S(=O)(=O)c2ccc(Cl)cc2)cc1	–	–	–	–	–	18.4µM
O=C(c1ccc(OC2CCN(CCO)CC2)cc1)N1CCCC1	–	–	·	–	–	–
CCCN=C1N(C)C[C@@H]2[C@@H]3C(=O)N(C)C(=O)[C@@H]3[C@](CC)(C(=O)OC)N12	–	–[9.22 µM]	–	?	–	–
C=CCn1c(SCC(=O)Nc2ccc3c(c2)OCO3)nnc1-c1ccccc1OC	–	–	–	–	–	–
COc1ccc(N2CCN(C(=O)c3ccc(F)cc3)CC2)c([N+](=O)[O-])c1	–	–	–	–	–	?
O=C(COC(=O)C1CCN(c2ccc(C(F)(F)F)cn2)CC1)Nc1ccc(F)cc1[N+](=O)[O-]	–	–	?	–	–	–
c1ccc(Cc2nn3c(Cn4nnc5ccccc54)nnc3s2)cc1	–	–	–	–	–	23µM
Cc1nc2sccn2c(=O)c1S(=O)(=O)Nc1cc(Cl)ccc1O	·	·	·	–	·	–
CC(=O)c1sc2nsc(SCCN3CCOCC3)c2c1N	–	?	–	–	–	–
COC(=O)C/C=N/N=C1/NC(=O)/C(=C/C(=O)O)S1	–	?	–	–	–	–
COc1ccc([C@H]2[C@H](C(=O)OC(C)(C)C)N3N=Cc4ccccc4C3C23C(=O)c2ccccc2C3=O)cc1OC (stereo partly drawn)	–	–	–	–	–	8.2µM
O=c1c2c3nc4ccccc4nc3n(-c3ccc4c(c3)OCCO4)c2ncn1C1CCCC1	–	13µM	–	?	7.1µM	?
Nc1cccc(-c2nc3cc(S(=O)(=O)c4ccc5oc(-c6cccc(N)c6)nc5c4)ccc3o2)c1	–	6.51µM	–	?	?	?
Cc1cccc(CN2CCN(C3CN(Cc4cn(Cc5cccc(Cl)c5)nn4)S(=O)(=O)C3)CC2)c1 (stereo not drawn)	·	·	·	?	·	–
C=CC[n+]1c(-c2ccc(C)cc2)csc1Nc1c(C)n(C)n(-c2ccccc2)c1=O	–	–	–	?	–	?
SMILES	KCNH2 WT inh	SW480 rereplic	KCNH2 3.1 inh	KB-3-1 tox	MCF10A rereplic	KB-V1 cytotox
O=C(CNC(=O)c1ccccc1Br)N/N=C/c1cc(Br)ccc1O	–	7.3µM	–	–	?	–
Cc1cccc(CC(=O)N2CC(=O)Nc3ccc(C)cc3C2c2ccc(F)cc2)c1 (stereo not drawn)	·	·	·	–	·	–
CC(C)Oc1ccccc1C1CC(=O)Nc2cc3c(cc21)OCO3 (stereo not drawn)	–	?	–	2.6µM	0.52µM	1.3µM
NC(=O)c1c(NC(=O)c2ccccc2F)sc2c1CCCC2	–	–	–	–	?	–
O=C(O)/C(=C\c1ccccc1OC(F)F)Sc1nnc(-c2ccc(F)cc2)o1	–	?	–	–	–	–
C/C(=N/NC(=O)CSc1nc2ccccc2s1)c1ccncc1	–	–	–	–	–	–
CCN(CC)c1nc2c3c(nc4c(c3c1C#N)CC(=O)N4c1ccc(Cl)cc1)NC(C)=N2	–	–	–	?	9.2µM	–
Cc1ccc(Nc2nc(N)nc(CCl)n2)cc1	–	–	–	?	?	?
Cc1cc(C)n(CCc2nc3c4ccccc4nc(N4CCN(c5ccc(F)cc5)CC4)n3n2)n1	·	·	·	–	·	?
COc1ccc(-c2ccc(C#N)c(SCC(=O)Nc3sc4c(c3C#N)CCC4)n2)cc1OC	–	2.1µM	–	?	2.9µM	?
Cc1ccccc1C(=O)NNC(=S)Nc1cccc(C(F)(F)F)c1	–	–	–	?	?	?
COc1ccc2nc(N3CCC(C)CC3)c(C#N)cc2c1	–	21µM	–	–	5.8µM	–
O=C(Nc1nnc(S(=O)(=O)N2CCCCC2)s1)c1ccccc1Br	–	–	–	–	–	–
Cn1cccc1C(C(=O)NC1CCCCC1)N(C(=O)Cc1cccs1)C1CC1 (stereo not drawn)	–	–	–	–	–	6.5µM
CCN(CC)Cc1c(O)c(Cl)cc2c(C)cc(=O)oc12	–	–	–	–	?	–
CS(=O)(=O)N(CC(=O)N/N=C/c1cccc2c1OCCO2)c1ccccc1Br	–	–	·	–	–	–
O=C(Nc1ccc2c(c1)OCO2)c1ccc(Br)c(S(=O)(=O)N2CCCC2)c1	–	–	–	?	–	5.2µM
O=C(Nc1nc(-c2ccccn2)cs1)c1ccco1	–	4.1µM	–	–	?	–
Cc1cccn2c(=O)c3cc(C(=O)NC(C)C)c(=N)n(Cc4ccncc4)c3nc12	–	21µM	–	–	16µM	–
O=C(NC1CC1)C1=C[C@H](c2ccccc2)C[C@H](OCc2ccc(CO)cc2)O1	–	–	-181	–	–	–
COc1ccccc1C(=O)NCC(=O)OCC(=O)Nc1cccc(S(=O)(=O)N(C)C)c1	–	–	–	–	–	–
Clc1cccc(CNc2nnnn2-c2ccccc2)c1	–	–	–	?	?	23.1µM
CCOc1ccc2cc(/C=C/C(=O)c3ccco3)c(Cl)nc2c1	–	16µM	–	?	5.8µM	?
Cc1ccc(-c2nnn(CC(=O)N(CC(=O)NC3CCCC3)c3ccc(F)cc3)n2)o1	-74	–	–	–	–	–
O=S1(=O)N=C(OCc2ccccc2)c2ccccc21	·	·	·	–	·	–

Bioassay records from PubChem BioAssay.
